Reference: PubChem BioAssay
Activity calls are given as the source filed them.

Tests used:
[1] = system: PRMT1 (protein arginine N-methyltransferase 1); assay: small molecules binding arginine methyltransferase PRMT1 – biochemical, small-molecule microarray, 635 nm fluorescence, primary screen (AID 1088); details: higher = more signal;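 further: binding of Prmt1 protein to compounds spotted on small-molecule microarray slides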
[2] = growth effects on S. cerevisiae YJM789 – YJM789 clinical isolate, OD600, 24 h, basal, primary screen (AID 1089); details: higher = more signal, called active from +8 up or from −8 down;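 further: growth of clinical yeast isolate S. cerevisiae YJM 789 seeded 1000 cells per well; test concentration not given here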
[3] = S. pombe growth modifiers, basal conditions – strain 972, OD600, 24 h, no modulator, primary screen (AID 1090);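 further: basal condition with compound alone and no growth modifier present; test concentration not given here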; details: S. pombe 972 growth, higher = more signal, called active from +8 up or from −8 down
[4] = budding yeast growth modifiers under rapamycin – strain BY4716, OD600, 96 h, primary screen (AID 1091); further: test concentration not given here; details: S. cerevisiae BY4716 + rapamycin, higher = more signal, called active from +8 up or from −8 down
[5] = molecular target: Torsin-1A-interacting protein 2 (Homo sapiens) (UniProt Q8NFQ8); assay: small molecules binding lysate-expressed LULL1 – cell lysate, human LULL1 lysate, 635/667 nm fluorescence, primary screen (AID 1092); details: small-molecule microarray, hLULL1 lysate binding, 635 nm fluorescence; higher = more signal;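 further: probe is lysate of COS7 cells overexpressing human LULL1; score merges per-feature 667 nm fluorescence with signal-to-noise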
[6] = optical density change of DRC41 E. coli – strain DRC41, OD650, 24 h, E. coli filamentation project, primary screen (AID 1093);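 further: MC1000 strain lacking acrAB efflux and sulA so SOS filamentation is blocked; test concentration not given here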; details: E. coli DRC41 growth, higher = more signal, called active from +8 up or from −8 down
[7] = probe aLefty2 binding to arrayed compounds – biochemical, biotinylated probe, 635/667 nm fluorescence, primary screen (AID 1094); details: small-molecule microarray, higher = more signal;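 further: score merges spot fluorescence near 667 nm with spot signal-to-noise ratio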
[8] = system: Noggin (protein binding on small-molecule microarray); assay: small molecules binding Noggin protein – biochemical, 635/667 nm fluorescence, primary screen (AID 1095); details: 635 nm fluorescence, higher = more signal;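 further: score merges 667 nm feature fluorescence with signal to noise over triplicate slides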
[9] = molecular target: Neurogenic locus notch homolog protein 3 (Homo sapiens) (UniProt Q9UM47); assay: small molecules binding NOTCH3 protein – biochemical, 635/667 nm fluorescence, primary screen (AID 1096); details: small-molecule microarray, 635 nm fluorescence, higher = more signal
[10] = probe aEGFR binding to arrayed compounds – biochemical, biotinylated probe, 635/667 nm fluorescence, primary screen (AID 1097); details: small-molecule microarray, higher = more signal;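 further: probe is a biotinylated anti-EGFR antibody binding compounds printed on slides; score combines fluorescence near 667 nm and signal to noise of each spot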

Sequence of Torsin-1A-interacting protein 2 (Homo sapiens) (Q8NFQ8 whole entry, looked up): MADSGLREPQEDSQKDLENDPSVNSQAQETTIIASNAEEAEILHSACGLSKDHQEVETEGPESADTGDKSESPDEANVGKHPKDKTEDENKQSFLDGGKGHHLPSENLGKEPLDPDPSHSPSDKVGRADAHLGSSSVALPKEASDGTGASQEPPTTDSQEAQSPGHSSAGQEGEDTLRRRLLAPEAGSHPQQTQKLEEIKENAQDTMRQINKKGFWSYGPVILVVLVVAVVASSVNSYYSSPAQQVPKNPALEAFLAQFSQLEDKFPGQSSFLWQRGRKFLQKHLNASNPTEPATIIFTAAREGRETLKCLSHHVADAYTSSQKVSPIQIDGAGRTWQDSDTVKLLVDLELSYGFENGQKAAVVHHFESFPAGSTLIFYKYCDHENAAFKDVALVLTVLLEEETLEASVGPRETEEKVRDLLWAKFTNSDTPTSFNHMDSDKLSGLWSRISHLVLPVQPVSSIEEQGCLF
Sequence of Neurogenic locus notch homolog protein 3 (Homo sapiens) (Q9UM47 whole entry, looked up): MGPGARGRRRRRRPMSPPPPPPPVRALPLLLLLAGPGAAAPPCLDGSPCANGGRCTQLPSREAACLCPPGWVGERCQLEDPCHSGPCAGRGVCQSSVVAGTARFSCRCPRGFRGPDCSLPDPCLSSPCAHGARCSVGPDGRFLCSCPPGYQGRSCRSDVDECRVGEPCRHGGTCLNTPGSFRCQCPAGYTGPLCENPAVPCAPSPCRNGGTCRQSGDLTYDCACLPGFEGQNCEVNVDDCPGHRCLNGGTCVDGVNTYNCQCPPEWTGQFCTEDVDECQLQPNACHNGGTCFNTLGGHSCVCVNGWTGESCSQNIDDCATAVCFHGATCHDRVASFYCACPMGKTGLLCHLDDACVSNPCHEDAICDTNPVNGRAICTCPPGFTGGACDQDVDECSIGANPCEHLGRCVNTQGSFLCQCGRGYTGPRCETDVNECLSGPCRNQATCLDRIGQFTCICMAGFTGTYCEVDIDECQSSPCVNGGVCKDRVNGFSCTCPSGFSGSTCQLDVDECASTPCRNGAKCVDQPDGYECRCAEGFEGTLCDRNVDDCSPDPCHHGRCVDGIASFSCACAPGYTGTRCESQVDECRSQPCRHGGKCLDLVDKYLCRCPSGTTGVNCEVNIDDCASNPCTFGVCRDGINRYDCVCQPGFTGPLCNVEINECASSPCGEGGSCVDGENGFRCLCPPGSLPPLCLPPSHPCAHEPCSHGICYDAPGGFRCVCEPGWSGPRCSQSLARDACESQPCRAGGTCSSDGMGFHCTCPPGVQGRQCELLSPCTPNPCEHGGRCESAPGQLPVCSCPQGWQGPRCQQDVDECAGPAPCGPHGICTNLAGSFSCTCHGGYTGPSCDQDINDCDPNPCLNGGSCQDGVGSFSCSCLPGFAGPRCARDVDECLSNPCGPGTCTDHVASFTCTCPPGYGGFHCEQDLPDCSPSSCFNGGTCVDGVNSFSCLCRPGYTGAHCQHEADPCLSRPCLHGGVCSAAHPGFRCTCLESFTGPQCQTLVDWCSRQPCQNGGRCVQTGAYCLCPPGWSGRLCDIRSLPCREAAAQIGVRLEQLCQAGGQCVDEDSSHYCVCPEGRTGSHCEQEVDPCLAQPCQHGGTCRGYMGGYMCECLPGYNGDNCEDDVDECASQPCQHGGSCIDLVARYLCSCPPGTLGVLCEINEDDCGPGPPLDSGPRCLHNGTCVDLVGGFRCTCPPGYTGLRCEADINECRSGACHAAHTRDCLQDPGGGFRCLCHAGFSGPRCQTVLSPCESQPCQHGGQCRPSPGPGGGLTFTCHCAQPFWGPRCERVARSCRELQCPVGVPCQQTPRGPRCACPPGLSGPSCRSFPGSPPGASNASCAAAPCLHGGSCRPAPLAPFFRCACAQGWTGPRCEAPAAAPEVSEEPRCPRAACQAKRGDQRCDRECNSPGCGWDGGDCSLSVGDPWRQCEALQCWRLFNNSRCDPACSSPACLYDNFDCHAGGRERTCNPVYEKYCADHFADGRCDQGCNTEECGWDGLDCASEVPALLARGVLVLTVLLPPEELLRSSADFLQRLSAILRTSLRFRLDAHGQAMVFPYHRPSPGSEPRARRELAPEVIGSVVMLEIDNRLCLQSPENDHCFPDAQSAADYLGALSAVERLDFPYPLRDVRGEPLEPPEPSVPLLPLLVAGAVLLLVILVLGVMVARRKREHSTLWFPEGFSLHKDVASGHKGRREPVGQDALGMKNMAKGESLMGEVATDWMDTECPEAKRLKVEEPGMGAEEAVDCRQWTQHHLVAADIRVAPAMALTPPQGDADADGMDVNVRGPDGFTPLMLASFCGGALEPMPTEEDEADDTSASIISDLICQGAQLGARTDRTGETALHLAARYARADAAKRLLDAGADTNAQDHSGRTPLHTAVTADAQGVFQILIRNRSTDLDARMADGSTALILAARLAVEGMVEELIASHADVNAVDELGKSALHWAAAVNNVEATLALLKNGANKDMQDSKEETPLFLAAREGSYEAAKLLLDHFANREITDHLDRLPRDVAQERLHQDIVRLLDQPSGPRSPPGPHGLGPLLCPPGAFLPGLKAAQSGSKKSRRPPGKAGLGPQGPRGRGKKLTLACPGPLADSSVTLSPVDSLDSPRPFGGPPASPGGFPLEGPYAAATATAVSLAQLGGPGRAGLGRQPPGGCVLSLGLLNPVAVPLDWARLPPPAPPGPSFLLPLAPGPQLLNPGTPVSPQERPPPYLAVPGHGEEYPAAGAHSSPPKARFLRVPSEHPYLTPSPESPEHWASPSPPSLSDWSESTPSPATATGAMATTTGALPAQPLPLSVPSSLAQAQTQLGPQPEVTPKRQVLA

CCCCC(=C=CC[C@@H](O)c1ccccc1OCCO)C[C@@H](O)c1ccccn1
composite z-score [1]: 1.35 | z-score [2]: 0.0466 (inactive) | z-score [3]: -0.314 (inactive) | z-score [4]: -1.14 (inactive) | composite z-score [5]: 2.3 | z-score [6]: 0.0399 (inactive) | composite z-score [7]: -0.119 | composite z-score [8]: 0.191 | composite z-score [9]: 0.311 | composite z-score [10]: -0.0238

O=C1NC(=O)C2C1C=CC(C(O)c1ccc(F)cc1)N2Nc1ccc(Cl)cc1Cl (stereo not given)
composite z-score [1]: 0.589 | z-score [2]: -25.3 (active) | z-score [3]: -7.26 (inactive) | z-score [4]: -0.0449 (inactive) | composite z-score [5]: 3.02 | z-score [6]: -1.3 (inactive) | composite z-score [7]: 0.096 | composite z-score [8]: -0.749 | composite z-score [9]: 0.14 | composite z-score [10]: -0.123

COC(=O)c1ccc(OC)c(/C=C\CC(OC(=O)c2ccncc2)c2ccccc2)c1 (stereo not given)
composite z-score [1]: 0.264 | z-score [2]: -2.64 (inactive) | z-score [3]: -2.43 (inactive) | z-score [4]: -0.0389 (inactive) | composite z-score [5]: 0.179 | z-score [6]: 1.27 (inactive) | composite z-score [7]: -0.0851 | composite z-score [8]: 0.66 | composite z-score [9]: 0.0482 | composite z-score [10]: -0.0286

CC1CC/C=C\[C@H]2OC34C=CCN(C(C)C)C(=O)[C@H]3N(C(C)CO)C(=O)[C@@H]4C2C(=O)O1 (stereo not given in full)
composite z-score [1]: 0.216 | z-score [2]: 0.0052 (inactive) | z-score [3]: 0.285 (inactive) | z-score [4]: -0.448 (inactive) | composite z-score [5]: 0.476 | z-score [6]: 1.62 (inactive) | composite z-score [7]: -0.172 | composite z-score [8]: 0.202 | composite z-score [9]: 0.41 | composite z-score [10]: -0.158

COC(=O)c1c2oc(c1C(=O)OC)C(=O)N[C@H](Cc1ccccc1)Cn1cc(nn1)C1(CCCCC1)NC(=O)N[C@H](CO)CC2
composite z-score [1]: 0.286 | z-score [2]: 1.92 (inactive) | z-score [3]: -0.261 (inactive) | z-score [4]: -0.691 (inactive) | composite z-score [5]: 1.46 | z-score [6]: 2.01 (inactive) | composite z-score [7]: -0.124 | composite z-score [8]: 0.292 | composite z-score [9]: -0.147 | composite z-score [10]: -0.158

[N-]=[N+]=NCc1ccccc1[C@H]1OC(c2ccc(OCCCO)cc2)=N[C@@]1(CCS(=O)(=O)c1ccccc1)C(=O)NCCN1CCOCC1
composite z-score [1]: 1.56 | z-score [2]: 0.917 (inactive) | z-score [3]: 0.306 (inactive) | z-score [4]: 1.27 (inactive) | composite z-score [5]: 3.5 | z-score [6]: -0.0501 (inactive) | composite z-score [7]: 0.181 | composite z-score [8]: 0.0038 | composite z-score [9]: 1.06 | composite z-score [10]: 0.214

CN1C(=O)C2C=CC(C(O)COCc3ccccc3)N(Nc3ccc([N+](=O)[O-])cc3[N+](=O)[O-])C2C1=O (stereo not given)
composite z-score [1]: 0.332 | z-score [2]: 0.629 (inactive) | z-score [3]: -1.58 (inactive) | z-score [4]: 0.308 (inactive) | composite z-score [5]: 1.78 | z-score [6]: -0.278 (inactive) | composite z-score [7]: 0.229 | composite z-score [8]: -0.39 | composite z-score [9]: -0.282 | composite z-score [10]: -0.146

O=C1O[C@@H](c2ccccc2)[C@@H](c2ccccc2)N2[C@@H](c3ccccc3OCCO)[C@]3(C(=O)Nc4ccc(C#CC5(O)CCCCCC5)cc43)[C@@H](C(=O)N3CCCCCCC3)[C@H]12
composite z-score [1]: 1.53 | z-score [2]: 0.834 (inactive) | z-score [3]: -0.51 (inactive) | z-score [4]: 2.57 (inactive) | composite z-score [5]: 5.07 | z-score [6]: 1.23 (inactive) | composite z-score [7]: 1.95 | composite z-score [8]: 2.46 | composite z-score [9]: 1 | composite z-score [10]: 1.52

Cc1ccc(S[C@]2(C(=O)NCc3ccccc3)CC(=O)N(Cc3ccccc3C(F)(F)F)[C@@H]2c2ccc(CO)cc2I)cc1
composite z-score [1]: 1.3 | z-score [2]: -1.53 (inactive) | z-score [3]: -4.08 (inactive) | z-score [4]: 0.899 (inactive) | composite z-score [5]: 1.93 | z-score [6]: 0.322 (inactive) | composite z-score [7]: -0.0593 | composite z-score [8]: -0.86 | composite z-score [9]: -0.582 | composite z-score [10]: -0.282

CC(C)(C)OC(=O)CC[C@]1(C(N)=O)N=C(c2ccc(OCCCO)cc2)O[C@H]1c1ccccc1N=[N+]=[N-]
composite z-score [1]: 0.138 | z-score [2]: 1.37 (inactive) | z-score [3]: 0.138 (inactive) | z-score [4]: 0.467 (inactive) | composite z-score [5]: 2.75 | z-score [6]: 0.626 (inactive) | composite z-score [7]: 0.0598 | composite z-score [8]: -0.165 | composite z-score [9]: 0.206 | composite z-score [10]: 0.141

[N-]=[N+]=NCc1ccccc1[C@H]1OC(c2ccc(OCCCO)cc2)=N[C@@]1(CCS(=O)(=O)c1ccccc1)C(=O)O
composite z-score [1]: 0.0361 | z-score [2]: -0.791 (inactive) | z-score [3]: -0.155 (inactive) | z-score [4]: -0.814 (inactive) | composite z-score [5]: 3.11 | z-score [6]: 0.32 (inactive) | composite z-score [7]: 0.021 | composite z-score [8]: -0.482 | composite z-score [9]: 0.253 | composite z-score [10]: -0.067

C[C@H]1C2[C@H](Cc3ccccc3)NC(=O)[C@]23C(=O)N[C@@H](Cc2ccccc2)C(=O)N2CCC[C@H]2C(=O)NC/C=C/CC/C=C/C3[C@@H]2O[C@]12C (stereo not given in full)
composite z-score [1]: 1.05 | z-score [2]: -0.501 (inactive) | z-score [3]: -0.36 (inactive) | z-score [4]: -0.441 (inactive) | composite z-score [5]: 1.7 | z-score [6]: -0.269 (inactive) | composite z-score [7]: -0.0666 | composite z-score [8]: 0.79 | composite z-score [9]: 0.977 | composite z-score [10]: -0.135

O=C1O[C@H](c2ccccc2)[C@H](c2ccccc2)N2[C@H]1[C@@H](C(=O)N1CCN(c3ncccn3)CC1)[C@]1(C(=O)Nc3ccc(C#CC4(O)CCCCCC4)cc31)[C@H]2c1ccc(O)cc1
composite z-score [1]: 1.55 | z-score [2]: 0.736 (inactive) | z-score [3]: -0.391 (inactive) | z-score [4]: 1.21 (inactive) | composite z-score [5]: 2.57 | z-score [6]: 2.61 (inactive) | composite z-score [7]: -0.209 | composite z-score [8]: 1.2 | composite z-score [9]: 1.11 | composite z-score [10]: -0.0225

O=C(O)C1=CC[C@H]2C(=O)N(c3ccccc3)C(=O)[C@@H]12
composite z-score [1]: 0.964 | z-score [2]: 0.735 (inactive) | z-score [3]: 1.38 (inactive) | z-score [4]: 1.52 (inactive) | composite z-score [5]: 2.5 | z-score [6]: -0.148 (inactive) | composite z-score [7]: 0.0694 | composite z-score [8]: -0.312 | composite z-score [9]: 1.06 | composite z-score [10]: 0.186

O=C1C2C=CC(C(O)C3CCCCC3)N(Nc3ccccc3F)C2C(=O)N1c1ccccc1 (stereo not given)
composite z-score [1]: 1.55 | z-score [2]: 0.968 (inactive) | z-score [3]: -0.645 (inactive) | z-score [4]: 0.515 (inactive) | composite z-score [5]: 3.24 | z-score [6]: 0.256 (inactive) | composite z-score [7]: 0.79 | composite z-score [8]: 0.0994 | composite z-score [9]: 1.02 | composite z-score [10]: 0.239

CCCCCN1CC=CC23O[C@@H]4/C=C\CCCOC(=O)C4[C@H]2C(=O)N(CCO)[C@@H]3C1=O (stereo not given in full)
composite z-score [1]: -0.0525 | z-score [2]: -0.402 (inactive) | z-score [3]: -1.15 (inactive) | z-score [4]: -1.46 (inactive) | composite z-score [5]: 3.42 | z-score [6]: 3.22 (inactive) | composite z-score [7]: -0.134 | composite z-score [8]: 0.486 | composite z-score [9]: -0.285 | composite z-score [10]: -0.0987

COCCOC(=O)N1C(=O)[C@@]2(c3cc(C#CCNC(N)=O)ccc31)[C@H](C(=O)Nc1nc3ccccc3s1)[C@H]1C(=O)O[C@H](c3ccccc3)[C@H](c3ccccc3)N1[C@@H]2c1ccc(O)cc1
composite z-score [1]: 1.47 | z-score [2]: 1.45 (inactive) | z-score [3]: 1.16 (inactive) | z-score [4]: 1.32 (inactive) | composite z-score [5]: 1.35 | z-score [6]: -0.264 (inactive) | composite z-score [7]: -0.103 | composite z-score [8]: 0.939 | composite z-score [9]: 0.986 | composite z-score [10]: 0.0654

C=CCNC(=O)[C@H]1[C@@H]2C(=O)O[C@@H](c3ccccc3)[C@@H](c3ccccc3)N2[C@@H](c2ccc(O)cc2)[C@]12C(=O)Nc1ccc(C#CCC(C(=O)OC)C(=O)OC)cc12
composite z-score [1]: 0.526 | z-score [2]: 0.357 (inactive) | z-score [3]: -0.213 (inactive) | z-score [4]: -0.836 (inactive) | composite z-score [5]: 1.13 | z-score [6]: 1.44 (inactive) | composite z-score [7]: -0.0478 | composite z-score [8]: 0.614 | composite z-score [9]: -0.112 | composite z-score [10]: -0.102

C=CC[C@]1(C(N)=O)N=C(c2ccc(OCCCO)cc2)O[C@H]1c1ccccc1N=[N+]=[N-]
composite z-score [1]: 1.37 | z-score [2]: 0.344 (inactive) | z-score [3]: -1.3 (inactive) | z-score [4]: 0.673 (inactive) | composite z-score [5]: 3.33 | z-score [6]: 1.94 (inactive) | composite z-score [7]: 0.239 | composite z-score [8]: 0.301 | composite z-score [9]: 0.923 | composite z-score [10]: 0.0049

COc1ccc(NN2C(C(O)c3ccccc3)C=CC3C(=O)N(C4CCCCC4)C(=O)C32)cc1 (stereo not given)
composite z-score [1]: 1.56 | z-score [2]: -0.0673 (inactive) | z-score [3]: 0.991 (inactive) | z-score [4]: 1.34 (inactive) | composite z-score [5]: 3.34 | z-score [6]: 0.0456 (inactive) | composite z-score [7]: 0.107 | composite z-score [8]: 1.08 | composite z-score [9]: 1.06 | composite z-score [10]: 0.0953

CCCC[C@@H](O)C1=C(C)Cn2c(=O)n(-c3ccccc3)c(=O)n2[C@H]1CO
composite z-score [1]: -0.23 | z-score [2]: -1.43 (inactive) | z-score [3]: -1.39 (inactive) | z-score [4]: -0.846 (inactive) | composite z-score [5]: -0.249 | z-score [6]: 2.53 (inactive) | composite z-score [7]: -0.218 | composite z-score [8]: -0.0422 | composite z-score [9]: -0.839 | composite z-score [10]: -0.0517

C=CC[C@]1(C(=O)NCC(O)CO)N=C(c2ccc(OCCCO)cc2)O[C@H]1c1ccccc1CN=[N+]=[N-] (stereo not given in full)
composite z-score [1]: 1.01 | z-score [2]: -0.0604 (inactive) | z-score [3]: -0.234 (inactive) | z-score [4]: -0.83 (inactive) | composite z-score [5]: 3.51 | z-score [6]: 0.384 (inactive) | composite z-score [7]: 0.239 | composite z-score [8]: -0.62 | composite z-score [9]: -0.922 | composite z-score [10]: -0.0828
